# Screens: PubChem BioAssay, National Center for Advancing Translational Sciences (NCATS)
# Rab9 prom act: Rab9 promoter activation; Huh7 Rab9 promoter-luciferase reporter, luminescence, 24 h; Potency, µM (highest dose often 9.22 µM), most hits filed as activators; 320,000 compounds, 2.8% hits; AID 485297; further: nearly all actives have a fitted effect of over 60% in size
#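 Luciferase signal after 10 min detection reagent at ambient indicates Rab9 promoter upregulation; stably transfected Huh7 cells were treated 24 h with compound in DMSO at 37 °C, 5% CO2.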
# NPC1 promoter act: NPC1 promoter activation; Huh7 NPC1 promoter luciferase reporter, 24 h; AID 485313; Potency, µM (top dose mostly 9.22 µM), actives largely listed as activators; 320,000 compounds, 2.4% hits; further: nearly all actives have a fitted effect of over 60% in size
#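 Luciferase expression driven by the NPC1 promoter was measured in stably transfected Huh7 cells after a 24 h compound incubation, using a luciferase reagent and a luminescence read.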
# FLuc counter: counter-screen for miR-21 project: firefly luciferase inhibitors or activators | P08659 | 360,000 compounds, 6.9% hits | Potency, µM (doses to about 57.5 µM), most hits filed as inhibitors | purified FLuc, Km substrates, luminescence inhibition; further: nearly all actives have a fitted effect of over 55% in size
# Target sequence (P08659 whole entry, looked up): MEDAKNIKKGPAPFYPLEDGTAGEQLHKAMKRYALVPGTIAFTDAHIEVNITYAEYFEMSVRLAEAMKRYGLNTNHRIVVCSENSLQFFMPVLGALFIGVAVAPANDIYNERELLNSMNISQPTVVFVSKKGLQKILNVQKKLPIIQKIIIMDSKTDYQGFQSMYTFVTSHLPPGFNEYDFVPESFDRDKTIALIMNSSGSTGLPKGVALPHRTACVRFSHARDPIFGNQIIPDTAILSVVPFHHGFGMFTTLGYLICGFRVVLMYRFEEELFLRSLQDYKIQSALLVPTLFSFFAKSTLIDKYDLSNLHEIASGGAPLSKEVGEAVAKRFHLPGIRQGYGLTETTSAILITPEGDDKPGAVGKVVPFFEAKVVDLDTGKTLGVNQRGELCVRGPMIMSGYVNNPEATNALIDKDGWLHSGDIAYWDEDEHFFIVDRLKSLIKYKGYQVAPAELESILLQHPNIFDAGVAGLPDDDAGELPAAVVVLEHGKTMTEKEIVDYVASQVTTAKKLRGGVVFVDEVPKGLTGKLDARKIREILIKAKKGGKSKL
#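 Purified P. pyralis luciferase (10nM final) with 10uM D-luciferin and 10uM ATP (Km levels) in 50mM Tris acetate pH 7.5, 10mM Mg acetate, 0.01% Tween-20, 0.05% BSA; qHTS 6-point titration, ~60 µM downward; luminescence read.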
# ELG1 genotox: genotoxicity induction in ELG1-luciferase HEK293T cells | HEK293T ELG1-luciferase reporter, luminescence, 16 h | Potency, µM (doses to about 46 µM), hits mostly activators | 330,000 compounds, 1.3% hits | AID 504466; further: nearly all actives have a fitted effect of over 60% in size
#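 Cells (2,000/well) expressing the ELG1-luciferase fusion are dosed by pin tool and kept 16 hr at 37 °C, 5% CO2. Signal comes from ONE-Glo luciferase reagent after 30 min at room temperature.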
# SMN2 splice up: enhancers of SMN2 splice variant expression; Potency, µM (doses to about 46.1 µM), hits mostly activators; 210,000 compounds, 2.8% hits; AID 1458; HEK293 SMN2-luciferase splicing reporter, luminescence, 30-36 h; further: nearly all actives have a fitted effect of over 55% in size
#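 qHTS luciferase splicing reporter: luminescence rises when SMN2 exon 7 is included in transfected HEK293 cells. Compound exposure lasted 30-36 h at 37C, with 4.5 mM final sodium butyrate as control, followed by a ONE-Glo read.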
# Hits are given with their value; . = inactive; ? = inconclusive; / = not tested or not shown; [ ] = remark or other dose. Rows were chosen to be rich in hits. Some 7.5% of all compounds tested hit in one or more screens of this group. The call rests on the fitted dose curve; in most records, active means well fitted curve in the direction sought with a large enough effect; inconclusive means small, poorly fitted or top-dose-only effect, or another doubt; inactive means no such curve, though single readings can be large; an effect the other way counts as inactive or inconclusive.
SMILES,Rab9 prom act,NPC1 promoter act,FLuc counter,ELG1 genotox,SMN2 splice up
COc1ccc(OCC(=O)NC(=S)NNC(=O)COc2ccc(Br)cc2Cl)cc1,.,.,?,.,.
CCS(=O)(=O)c1nc(S(=O)(=O)c2ccc(C)cc2)c(NCCCN2CCOCC2)s1,.,?,.,.,/
COc1ccc(C2Nc3ccccc3C(=O)N2c2ccc(C)cc2)cc1Cn1cc([N+](=O)[O-])cn1 (stereo not given),4µM,4µM,?,.,20µM
Cc1c(S(=O)(=O)N2CCN(C(c3ccccc3)c3ccccc3)CC2)c(=O)n(C)c(=O)n1C,.,.,.,.,.
O=C(c1ccc(Cl)c(Cl)c1)N1CCN(c2ccccn2)CC1,.,.,.,.,/
CCOc1ccc2nc(NC(=O)C3CCCO3)sc2c1 (stereo not given),.,.,.,.,/
N#C/C(=N\Nc1ccc(F)cc1)C(=N)N1CCCCCC1,0.891µM,0.447µM,2.69µM,?,3.98µM
CC(=O)Nc1ccc(C(=O)N/N=C/c2ccccc2OCc2ccccc2)cc1,.,.,17µM,.,.
CCCn1c(=O)c2sccc2n2c(CCCC(=O)N3CCN(c4cccc(Cl)c4)CC3)nnc12,/,/,.,/,/
CCc1nnc(NC(=O)c2ccc(NS(=O)(=O)c3ccccc3)cc2)s1,.,.,.,.,.
CCOc1ccc(Nc2n[nH]c(=S)s2)cc1,1.8µM,2.5µM,?,?,/
Cc1ccc(N/N=C(\Cc2nc3ccccc3[nH]2)c2ccccc2)cc1,.,.,?,?,?
C/C(=N\NC(=O)c1cc2ccccc2cc1O)c1ccc2c(c1)OCO2,.,.,9.5µM,.,.
Cc1cccc(C(=O)Nc2ccccc2C(=O)Nc2ccc(C(=O)O)cc2)c1,.,.,6.7µM,.,/
CC(C)(C)NC(=O)CSc1nnc(-c2ccccc2)c(-c2ccccc2)n1,.,.,.,.,/
CN(C)C(=O)COc1ccc2cc(-c3ccccc3)c(=O)oc2c1,2µM,4µM,?,?,18µM
O=C(CN1CCCC1)Nc1nnc(-c2cccs2)s1,.,.,.,.,.
COc1ccc(C2NC(=O)N(C)C3=C2C(=O)N(c2ccc(F)cc2)C3)cc1 (stereo not given),/,/,.,/,/
Cc1ccc2nc(NC(=O)c3ccccc3F)sc2c1,?,0.316µM,0.477µM,0.651µM,/
CCOc1ccc(-c2nnc(-c3ccncc3)o2)cc1,1.6µM,1.8µM,9.5µM,.,?
COc1ccccc1/C=N\Nc1ccccc1[N+](=O)[O-],2µM,?,1.9µM,9.2µM,/
COc1cccc(N/C(C)=C/C(=O)c2ccc(Br)cc2)c1,?,?,5.4µM,?,18µM
O=C(Nc1ccc(Cl)cc1F)C1CC1c1ccccc1 (stereo not given),.,.,?,.,/
c1ccc(CCNc2ncnc3c2cnn3-c2ccccc2)cc1,1.6µM,3.2µM,6.7µM,?,11µM
O=C(Nc1ccncc1)Nc1ccccc1Cl,.,.,?,.,/
SMILES,Rab9 prom act,NPC1 promoter act,FLuc counter,ELG1 genotox,SMN2 splice up
Cc1noc(C)c1COc1cccc(C(=O)Nc2ccc(Br)cc2F)c1,/,/,/,.,/
O=C(N/N=C/c1ccc(-c2cccc(C(F)(F)F)c2)o1)c1ccccc1Br,.,.,21.3µM,.,.
O=C(Cc1cccc2ccccc12)NNC(=O)Nc1cccc(Cl)c1,.,.,.,.,.
O=C(NNc1nc(-c2ccc(Cl)cc2)cs1)c1ccco1,.,.,23.9µM,.,.
OC(c1ccccc1)c1nc2ccccc2s1 (stereo not given),.,.,?,.,.
c1ccc2nc(-c3nc4ccccc4o3)ccc2c1,3.2µM,?,0.24µM,?,/
O=C(CSc1nncs1)Nc1ccc(N2CCCCC2)cc1,.,.,13µM,.,/
COc1ccc(OC(=O)c2ccncc2)cc1,.,.,.,.,.
N#C/C(=C\c1cccc(O)c1)C(=O)Nc1ccc2c(c1)OCCO2,.,.,0.48µM,.,/
Cc1ccc(S(=O)(=O)N2CCN(C(=O)COC(=O)C3CCC3)CC2)c(C)c1,.,.,.,.,/
CCOCCCNc1ncnc2c1cnn2-c1ccc(C)c(C)c1,/,/,11µM,/,/
CC(C)Cc1ccc(CN2CCCC(NC(=O)CCN3CCOCC3)C2)cc1 (stereo not given),.,.,?,.,/
CCN1C(=O)c2ccc(C(=O)NCc3ccccc3)cc2C1=O,.,.,.,.,.
CC1CCN(c2c(NCc3ccc(C(=O)N4CCc5ccccc54)cc3)c(=O)c2=O)CC1,.,.,.,.,.
C=CCn1c(=NC(=O)c2cccs2)sc2cccc(OC)c21,.,.,15.1µM,.,/
CN1CCc2cc3c(c4c2C1CC41CCC(=NO)CC1)OCO3 (stereo not given),.,.,.,.,.
CCC(=NCc1ccco1)c1c(C(F)(F)F)[nH]n(-c2nc3ccccc3s2)c1=O,?,?,7.57µM,9.2µM,.
Cc1ccc(NC(=O)c2ccccc2)cc1,2.2µM,2µM,6µM,?,14µM
O=C(O)C(=O)/C(=C\c1ccc([N+](=O)[O-])cc1)c1ccc2ccccc2n1,?,.,?,.,13µM
COCCCN1C(=O)C(=O)/C(=C(/O)c2ccc(OC(C)C)cc2)C1c1ccc(O)c(OC)c1 (stereo not given),.,.,.,.,.
O=C(Oc1ccc(/C=N/NC(=O)c2ccccc2O)cc1)c1ccccc1,.,.,?,?,.
O=C1CCC/C(=N/NC(=O)c2cc(NS(=O)(=O)c3cccs3)cc(NS(=O)(=O)c3cccs3)c2)C1,.,.,.,.,/
O=C(NCCc1c[nH]c2ccccc12)c1cc2sccc2n1Cc1ccccc1,.,.,.,.,.
Cc1cc2nn(-c3ccc(F)cc3)nc2cc1NC(=O)c1cccc2ccccc12,/,/,.,/,.
O=C(Nc1ccc2c(c1)OCO2)c1cc(Cl)ccn1,1.26µM,1.78µM,4.78µM,?,/
SMILES,Rab9 prom act,NPC1 promoter act,FLuc counter,ELG1 genotox,SMN2 splice up
C(=N\Nc1nc(Nc2ccccc2)nc(Nc2ccccc2)n1)/c1cccnc1,.,.,?,.,.
CC(=O)c1sc(NC(=O)c2ccc(F)c(S(=O)(=O)N3CCOCC3)c2)nc1C,.,.,19µM,.,/
CC1CN(C(=O)c2ccc(COc3ccc4ccccc4c3)o2)CC(C)O1 (stereo not given),?,.,17µM,.,/
O=C1N=C(N2CCN(Cc3ccccc3)CC2)S/C1=C/c1cccs1,.,.,9.5µM,.,/
Brc1ccc(-c2csc(NNC3=NCCCCC3)n2)cc1,.,.,19µM,.,/
Cc1cc(C)c2cc(C(=O)Nc3ccccc3)[nH]c2c1,3.2µM,4.5µM,?,?,/
Cc1ccc(-c2c(C)sc3nc[nH]c(=O)c23)cc1C,.,.,.,.,/
COc1ccc(C2N=C(c3ccccc3)NO2)cc1OC (stereo not given),.,.,11µM,?,/
O=C(COC(=O)c1c2c(nc3ccccc13)CCCCC2)c1ccc(Cl)s1,.,.,13µM,.,.
O=S(=O)(Nc1nc2cc3c(cc2nc1Cl)OCCO3)c1ccccc1,.,.,?,.,.
CC1=C(C(=O)Nc2ccc(CC(=O)NCc3ccccc3C)cc2)SCCO1,?,.,2.39µM,?,/
